In general, inhibition refers to the drop in the measured response relative to a control, in per cent.
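Further: reported value is the mean percent inhibition of NEK9.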

The test has as its target T1, Serine/threonine-protein kinase Nek9 (Homo sapiens) (UniProt Q8TD19).
T1 sequence (whole entry): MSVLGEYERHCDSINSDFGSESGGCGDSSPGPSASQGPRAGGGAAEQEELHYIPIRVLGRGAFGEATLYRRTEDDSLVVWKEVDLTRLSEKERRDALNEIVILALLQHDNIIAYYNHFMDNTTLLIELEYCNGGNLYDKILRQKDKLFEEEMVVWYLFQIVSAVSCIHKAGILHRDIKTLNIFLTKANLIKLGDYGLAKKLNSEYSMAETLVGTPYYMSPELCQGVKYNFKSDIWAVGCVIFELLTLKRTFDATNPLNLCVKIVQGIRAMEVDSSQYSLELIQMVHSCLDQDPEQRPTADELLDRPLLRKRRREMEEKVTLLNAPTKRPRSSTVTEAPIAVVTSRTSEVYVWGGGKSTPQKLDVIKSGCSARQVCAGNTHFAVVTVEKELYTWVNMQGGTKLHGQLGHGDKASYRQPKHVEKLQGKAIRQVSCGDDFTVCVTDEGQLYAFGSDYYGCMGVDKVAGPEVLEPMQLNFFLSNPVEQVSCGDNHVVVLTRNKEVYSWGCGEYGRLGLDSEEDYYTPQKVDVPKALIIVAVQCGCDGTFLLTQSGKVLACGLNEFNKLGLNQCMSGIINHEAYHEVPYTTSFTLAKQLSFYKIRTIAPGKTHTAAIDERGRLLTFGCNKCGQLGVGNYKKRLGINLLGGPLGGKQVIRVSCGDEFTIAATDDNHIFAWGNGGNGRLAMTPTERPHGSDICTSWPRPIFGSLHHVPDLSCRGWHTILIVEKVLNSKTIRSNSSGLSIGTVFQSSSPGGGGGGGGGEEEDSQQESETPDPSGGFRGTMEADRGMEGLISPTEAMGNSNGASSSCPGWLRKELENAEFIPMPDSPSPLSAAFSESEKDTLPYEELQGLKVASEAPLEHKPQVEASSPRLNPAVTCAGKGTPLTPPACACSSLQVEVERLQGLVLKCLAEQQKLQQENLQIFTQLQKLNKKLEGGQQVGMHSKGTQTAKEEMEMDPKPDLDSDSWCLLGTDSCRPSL
Particulars: at 0.1 µM.
In the case of `Fc1ccc(-c2c(-c3ccncc3)nc3n2CCS3)cc1`, the inhibition was found to be 5.56%.

For the compound `C/C(Nc1ccc(S(N)(=O)=O)cc1)=C1/C(=O)Nc2ccccc21`, the inhibition came out at 2.83%. In the case of `C[C@@H](Oc1cc(-n2cnc3ccc(OC4CCN(C)CC4)cc32)sc1C(N)=O)c1ccccc1Cl`, the inhibition stood at 62%. With `CCS(=O)(=O)c1ccc(OC)c(Nc2ncc(-c3ccccc3Cl)o2)c1` the figure was 4.12%. With `COc1cc(N2CCN(C(C)C)CC2)ccc1Nc1nc(Nc2ccc(F)cc2C(=O)NC[C@@H](O)CO)c2cc[nH]c2n1` the figure was 2.99%; with `Cc1nnc(-c2ccc(C)c(-c3ccc(C(=O)NCc4ccc(Cl)cc4)cc3)c2)o1`, 6.68%. For `COc1ccc2ncn(-c3cc(O[C@H](C)c4ccccc4Cl)c(C(N)=O)s3)c2c1`, the inhibition turned out to be 31.8%. With `COc1cc(Nc2ncc3c(C)nc(-c4cccc(Oc5ccccc5)c4)n3n2)cc(OC)c1OC` the figure was 29%. `CN(C)CCCNc1nccc(-c2c(-c3ccc(F)cc3)nn3cc(C(F)(F)F)ccc23)n1`: the inhibition came to 5.9%.

Regarding `CS(=O)(=O)CCNCc1ccc(-c2ccc3ncnc(Nc4ccc(OCc5ccccc5)c(Br)c4)c3c2)o1`, the inhibition came out at 6.05%. Regarding `COc1cc2ncn(-c3cc(OCCc4ccccc4)c(C(N)=O)s3)c2cc1OC`, the inhibition came out at 1.66%. Take `O=C(NCC1CC1)c1ccc(-c2cccc(C(=O)NC3CC3)c2)cc1`: the inhibition turned out to be 9.43%. With `CN1CCN(CCCNc2nc3ccc(Oc4ccc(NC(=O)Nc5cc(C(F)(F)F)ccc5F)cc4)cc3[nH]2)CC1` the figure was 2.54%; with `CN(C)c1ccc2c(c1)/C(=C/Nc1ccc(S(N)(=O)=O)cc1)C(=O)N2`, -1.19%; with `Clc1ccc(CNc2nccc(-c3cnn4ncccc34)n2)cc1`, -0.09%. With `COc1cccc(-n2cnc3c(N/N=C/c4ccncc4)ncnc32)c1` the figure was 0.98%; with `COc1ccc2cc(-c3c(-c4ccncc4)nc(-c4ccc([S+](C)[O-])cc4C)n3C)ccc2c1` (stereo not drawn), 3.4%; with `COc1cc2ncn(-c3cc(OCc4cccs4)c(C(N)=O)s3)c2cc1OC`, 5.68%.

Regarding `CNC(=O)c1cncc(/C=C/c2c(C)cccc2C)c1`, the inhibition is -0.53%. With `COc1cc(C)c(N(C)C(=O)CN(C)C)cc1Nc1nc(Nc2cccc(F)c2C(N)=O)c2cc[nH]c2n1` the figure was 5.24%; with `C#Cc1cccc(Nc2ncnc3ccc(OCCCCNCCS(C)(=O)=O)cc23)c1`, 8.12%. The figure for `COC(=O)Nc1nc2ccc(Sc3ccc(NC(=O)Nc4cc(C(F)(F)F)ccc4F)cc3)cc2[nH]1` is -1.77%; for `CCc1nccc2c1nc(-c1nonc1N)n2CC` it is 0.19%; for `COc1cc(Nc2ncc3c(C)nc(-c4cccc(C(F)(F)F)c4)n3n2)cc(OC)c1OC` it is 54.9%. For `O=C1Nc2ccc(I)cc2C1=Cc1cc(Br)c(O)c(Br)c1`, the inhibition came out at 9.81%. Regarding `COc1cc2ncn(-c3cc(OCc4ccccc4C(F)(F)F)c(C(C)=O)s3)c2cc1OC`, the inhibition is 8.54%. `O=C(Nc1ccc(Oc2ccc3[nH]c(NC(=O)c4ccccc4)nc3c2)cc1)Nc1cc(C(F)(F)F)ccc1F`: the inhibition is 9.72%. The figure for `c1ccc(Oc2ccc(Nc3ncc(-c4ccccc4)o3)cc2)cc1` is 0.25%. For the compound `Fc1ccc(-c2ncn(CCCN3CCOCC3)c2-c2ccncc2)cc1`, the inhibition was 0.56%.

On to `CCS(=O)(=O)c1ccc(OC)c(Nc2ncc(-c3cccc(-c4ccccc4F)c3)o2)c1`, for which the inhibition was -0.87%. For `Fc1ccc(-c2nc3n(c2-c2ccncc2)CCS3)cc1`, the inhibition was 2.21%. With `C[C@@H](Oc1cc(-n2cnc3ccc(OCC4CCN(C)CC4)cc32)sc1C(N)=O)c1ccccc1Cl` the figure was 77.4%; with `FC(F)(F)c1cccc(Nc2nccc(-c3cnn4nc(-c5ccccc5)ccc34)n2)c1`, 8.12%.
